Measurements from PubChem BioAssay (NCATS).
Inconclusive results are not listed. The source made the active and inactive calls. Calls follow the shape of the dose curve; as a rule, active = well fitted inhibition curve with a large enough effect; inconclusive = small, poorly fitted or top-dose-only effect; inactive = flat fitted curve, though single readings scatter.

System: Zika virus NS2B-NS3 protease
Experiment: Primary screen GU AMC qHTS for Zika virus inhibitors (AID 1347154); also: nearly all actives have a fitted effect of over 70% in size;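 as to activity change, negative = inhibition: 0% = no-inhibitor control and -100% = no-enzyme control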
Settings: Zika NS2B-NS3 unlinked protease, AMC fluorogenic substrate; series mostly up to 54.1 µM; activity change, negative = inhibition: at the top concentration
In short: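 Unlinked Zika NS2B hydrophilic domain/NS3 protease domain noncovalent complex (25 nM final) in 10 mM Tris-HCl pH 8.0, 0.01% Tween 20, with AMC peptide substrate. Fluorescence (ex 340, em 450 nm) change over 15 min, room temperature; percent inhibition fitted to 4-parameter Hill equation.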
Potency is read from the fitted curve at half-maximal effect.

**Q.** Which “activity change, negative = inhibition” value does the source give for CC1(C)OC(=O)Nc2ccc(Br)cc21 here?
**A.** The value was 0.346% (inactive).

**Q.** COc1ccc(-n2nc(CCC(=O)N(C)O)cc2-c2ccc(Cl)cc2)cc1 was tested. Which “activity change, negative = inhibition” value did it give?
**A.** The value was -1.87% (inactive).

**Q.** For CC(NN)c1ccccc1 (stereo unspecified), which “activity change, negative = inhibition” value is on record?
**A.** The value was 1.22% [at 25.8 µM] (inactive).

**Q.** How did the “activity change, negative = inhibition” value turn out when CCc1cc2cc(OC)c(OC)cc2c(Cc2ccccc2)n1 was run?
**A.** The value was -11.7% (inactive).

**Q.** With CC(=O)O[C@H]1CC[C@@]2(C)C(=CC[C@@H]3[C@@H]2CC[C@]2(C)C(C(C)=O)=CC[C@@H]32)C1 as the compound, how does the “activity change, negative = inhibition” value read?
**A.** Its value is -4.58% (inactive).

**Q.** Which “activity change, negative = inhibition” value does the source give for COCCc1ccccn1 here?
**A.** The value was 1.69% (inactive).

**Q.** OCCCc1ccccc1 was tested. Which “activity change, negative = inhibition” value did it give?
**A.** Its value is -0.564% (inactive).

**Q.** How did the Potency turn out when COc1ccc2cc(C=O)ccc2c1 was run?
**A.** Its Potency is 31.6 µM (active).

**Q.** CCCCCN(CCCOC)C(=O)C(CCC(=O)O)NC(=O)c1ccc(Cl)c(Cl)c1 (stereo unspecified) was tested. Which “activity change, negative = inhibition” value did it give?
**A.** Its value is -0.0102% (inactive).

**Q.** How did the “activity change, negative = inhibition” value turn out when COC(=O)CCCCC(CCSS/C(CCO)=C(\C)N(C=O)Cc1cnc(C)nc1N)SC(C)=O (stereo unspecified) was run?
**A.** Its value is -3.99% (inactive).

**Q.** With Oc1ccc(CCNCCCCCCNCCc2ccccc2)cc1O as the compound, how does the “activity change, negative = inhibition” value read?
**A.** Its value is -0.304% (inactive).

**Q.** For CCN1CCN(C(=O)N[C@@H](C(=O)N[C@@H]2C(=O)N3[C@@H]2SC(C)(C)[C@H]3C(=O)O)c2ccccc2)C(=O)C1=O, which “activity change, negative = inhibition” value is on record?
**A.** Its value is -4.78% (inactive).

**Q.** How did the “activity change, negative = inhibition” value turn out when COc1cc(/C=C/C(N)=O)cc(OC)c1OC was run?
**A.** Its value is -20.3% (inactive).

**Q.** For O=C(CS(=O)Cc1ccco1)NC/C=C\COc1cc(CN2CCCCC2)ccn1 (stereo unspecified), which “activity change, negative = inhibition” value is on record?
**A.** Its value is -2.37% (inactive).

**Q.** With NS(=O)(=O)c1ccc(N2CCCCS2(=O)=O)cc1 as the compound, how does the “activity change, negative = inhibition” value read?
**A.** Its value is 1.19% (inactive).

**Q.** CN(C)CCN1CCN(c2cccc(Cl)c2)C1=O was tested. Which “activity change, negative = inhibition” value did it give?
**A.** The value was 4.99% (inactive).

**Q.** With CN1CCN(N)CC1 as the compound, how does the “activity change, negative = inhibition” value read?
**A.** The value was -2.04% (inactive).

**Q.** C1N2CN3CN1CN(C2)C3 was tested. Which “activity change, negative = inhibition” value did it give?
**A.** Its value is -2.2% (inactive).

**Q.** O=C(O)CCCC[P+](c1ccccc1)(c1ccccc1)c1ccccc1 was tested. Which “activity change, negative = inhibition” value did it give?
**A.** Its value is 1.45% (inactive).

**Q.** With Cc1ncc(CO)c(CO)c1O as the compound, how does the “activity change, negative = inhibition” value read?
**A.** Its value is -3.06% (inactive).

**Q.** Which “activity change, negative = inhibition” value does the source give for CCOC(=O)O[C@]1(C(=O)OCCl)CC[C@H]2[C@@H]3CCC4=CC(=O)C=C[C@]4(C)[C@H]3[C@@H](O)C[C@@]21C here?
**A.** Its value is 1.59% (inactive).
